Measurements as given in the supplement of paper PMC4962491.
± gives the standard deviation of the averaged measurements.

System: FaDu
Experiment: mitochondrial oxygen consumption rate normalised to cell number, Z score vs plate DMSO wells; higher = higher oxygen consumption (negative = OCR reduction)
Settings: treatment time 24 h, assay medium: 5 mM glucose, 5 mM pyruvate, 4 mM glutamine
Description: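 Secondary screen: FaDu cells were incubated 24 h with the top 130 primary hits at 0.08, 0.4, 2 or 10 uM. Mitochondrial-specific OCR (basal minus antimycin A) was measured on a Seahorse XF96 in medium with 5 mM glucose, 5 mM pyruvate and 4 mM glutamine and normalised to Hoechst cell number. OCR score = (OCR - mean of plate DMSO wells) / SD of plate DMSO wells. Three repeats.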
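Further: compound exposure in DMEM (4 mM L-glutamine, 5 mM glucose), antimycin A injected at 2 µM after the basal reading and its residual OCR subtracted from basal.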

Row | Structure (SMILES) | mitochondrial oxygen consumption rate normalised (0.08 µM) | mitochondrial oxygen consumption rate normalised (0.4 µM) | mitochondrial oxygen consumption rate normalised (2 µM) | mitochondrial oxygen consumption rate normalised (10 µM)
1 | Nc1ncn([C@@H]2O[C@H](CO)[C@@H](O)[C@H]2O)c(=O)n1 | -0.369 ± 1.5 | 1.15 ± 0.3 | -1.48 ± 1.4 | -2.3 ± 1.5
2 | O=[N+]([O-])c1ccc(O)c2ncccc12 | 0.333 ± 0.4 | 1.67 ± 1.1 | -0.415 ± 1.2 | -3.63 ± 2.5
3 | CCCCCCCCCc1ccc(OCCOCCOCCOCCOCCOCCOCCOCCOCCO)cc1 | 0.0515 ± 1 | 0.101 ± 0.62 | -3.38 ± 0.78 | -7.69 ± 0.55
4 | CC(=O)[C@H]1CC[C@H]2[C@@H]3CCC4=CC(=O)CC[C@]4(C)[C@H]3CC[C@]12C | -0.339 ± 1.3 | 0.321 ± 0.92 | -0.631 ± 1.3 | -1.18 ± 0.26
5 | CCOc1ccc2nc3cc(N)ccc3c(N)c2c1 | -0.404 ± 1.3 | 0.17 ± 0.56 | -3.32 ± 0.28 | -6.87 ± 0.83
6 | Cc1cc(C(C)(C)CC(C)(C)C)ccc1OCCOCC[N+](C)(C)Cc1ccccc1 | -1.05 ± 0.63 | 0.588 ± 0.44 | -5.29 ± 1.2 | -12.6 ± 0.23
7 | CO[C@@]12[C@H](COC(N)=O)C3=C(C(=O)C(C)=C(N)C3=O)N1C[C@@H]1N[C@@H]12 | -0.603 ± 0.39 | 1.96 ± 0.85 | -1.73 ± 1.2 | -3.99 ± 1.3
8 | CCCCCCCCCCCCCCCC[N+](C)(C)CCN(Cc1ccc(OC)cc1)c1ncccn1 | 0.201 ± 1.1 | 1.55 ± 0.82 | 0.248 ± 1.4 | -5.99 ± 0.8
9 | Cc1cc(/C=C/c2ccc3cc(N(C)C)ccc3[n+]2C)c(C)n1-c1ccccc1 | -1.73 ± 1 | -11.7 ± 0.64 | -13.47 ± 0.04 | < -13.8
10 | N[C@@H](Cc1ccc(O)c(O)c1)C(=O)O | 0.0621 ± 1.8 | 0.345 ± 0.69 | 1.31 ± 0.9 | 0.522 ± 2
